Assay results reported in the supplement of paper PMC13380429.

Test system: Vero E6 infected with SARS-CoV-2
Assay: morphology score (similarity to uninfected cells); higher = more like uninfected cells
Details: 24 h

**Q.** With `CCn1nc(C2CCN(C(=O)CCO)CC2)nc1-c1cnc(N)c(-c2nnc(C(C)(C)C)o2)n1` (0.833333 µM) as the compound, how does the morphology score read?
**A.** 0.199

**Q.** How did the morphology score turn out when `Cc1cnc(C(=O)NCCc2ccc(S(=O)(=O)NC(=O)NC3CCCCC3)cc2)cn1` [glipizide] (10 µM) was run?
**A.** 0.218

**Q.** `CCOC(=O)c1cncn1[C@H](C)c1ccccc1` [etomidate] (10 µM) was tested. Which morphology score did it give?
**A.** -0.0479

**Q.** How did the morphology score turn out when `Nc1ccc(C(=O)Oc2ccccc2)c(O)c1` [phenyl-aminosalicylate] (10 µM) was run?
**A.** 0.0987

**Q.** How did the morphology score turn out when `CCn1cc(C(=O)O)c(=O)c2cc(F)c(N3CCNC(C)C3)c(F)c21` (stereo not given) [lomefloxacin] (10 µM) was run?
**A.** 0.0917

**Q.** With `CCCCCCCCN=c1ccn(CCCCCCCCCCn2ccc(=NCCCCCCCC)cc2)cc1` [octenidine] (0.833333 µM) as the compound, how does the morphology score read?
**A.** -0.0145

**Q.** With `CN(C)CCc1c[nH]c2ccc(Cn3cncn3)cc12` [rizatriptan] (10 µM) as the compound, how does the morphology score read?
**A.** -0.00598

**Q.** For `NC(=S)N/N=C/c1coc2ccccc2c1=O.[Cl][Cu][Cl]` (10 µM), which morphology score is on record?
**A.** -0.124

**Q.** For `CC(=O)O[C@H]1C[C@@H]2CC[C@@H]3[C@H](CC[C@@]4(C)[C@H]3C[C@H](N3CC[N+](C)(C)CC3)[C@@H]4OC(C)=O)[C@@]2(C)C[C@@H]1N1CC[N+](C)(C)CC1` [pipecuronium] (10 µM), which morphology score is on record?
**A.** 0.0487

**Q.** Which morphology score does the source give for `O=c1cccc2n1C[C@@H]1CNC[C@H]2C1` [cytisine] (10 µM) here?
**A.** 0.0351

**Q.** For `N[C@H](Cc1ccccc1)C(=O)O` [D-phenylalanine] (10 µM), which morphology score is on record?
**A.** 0.0544

**Q.** For `O=C1c2ccccc2-c2c(NCCc3ccccc3)c(=O)[nH]c3cccc1c23` (10 µM), which morphology score is on record?
**A.** -0.00844

**Q.** `CC(=O)NC1CCSC1=O` (stereo not given) [citiolone] (10 µM) was tested. Which morphology score did it give?
**A.** -0.0164

**Q.** Which morphology score does the source give for `CC(=O)C1=C(O)C=C2Oc3c(C(C)=O)c(O)c(C)c(O)c3C2(C)C1=O` (stereo not drawn) [usniacin-(+)] (10 µM) here?
**A.** 0.117

**Q.** Which morphology score does the source give for `O=C(O)CCc1ccc(NCc2cccc3c2CCCN3CCOc2ccccc2)cc1F` (10 µM) here?
**A.** -0.0144

**Q.** For `c1ccc2nc(C3=NCCN3)cnc2c1` (10 µM), which morphology score is on record?
**A.** 0.177

**Q.** Which morphology score does the source give for `CCCC(=O)OCOC(=O)C1=C(C)NC(C)=C(C(=O)OC)C1c1cccc(Cl)c1Cl` (stereo not given) [cleviprex] (10 µM) here?
**A.** 0.0656

**Q.** For `CN1C(=O)CN=C(c2ccccc2)c2cc(Cl)ccc21` [diazepam] (10 µM), which morphology score is on record?
**A.** 0.0883

**Q.** Which morphology score does the source give for `COC1(C[S@@+]([O-])c2ccccc2)CCN(CCc2c[nH]c3ccc(F)cc23)CC1` (10 µM) here?
**A.** -0.00604

**Q.** With `C[C@]12CC[C@@H]3c4ccc(OC(=O)c5ccccc5)cc4CC[C@H]3[C@@H]1CC[C@@H]2O` [estradiol-benzoate] (10 µM) as the compound, how does the morphology score read?
**A.** -0.19

**Q.** For `O=C(O)c1ccc(NC(=O)[C@H](Cc2ccc(O)cc2)NC(=O)c2ccccc2)cc1` [bentiromide] (10 µM), which morphology score is on record?
**A.** 0.211

**Q.** Which morphology score does the source give for `CCOC(=O)C1=C(C)NC(C)=C(C(=O)OC)C1c1cccc(Cl)c1Cl` (stereo not given) [felodipine] (10 µM) here?
**A.** 0.224

**Q.** Which morphology score does the source give for `Fc1ccc(Cl)cc1-c1nc(Nc2ccncc2)c2nccnc2n1` (10 µM) here?
**A.** 0.0882

**Q.** How did the morphology score turn out when `O=C(Nc1cc(C(F)(F)F)cc(C(F)(F)F)c1)c1cc(Cl)ccc1O` [IKK-2-inhibitor-V] (10 µM) was run?
**A.** -0.2

**Q.** `CS(=O)(=O)c1ccc(-c2cnc(NCc3ccco3)n3cnnc23)cc1` (10 µM) was tested. Which morphology score did it give?
**A.** 0.197

**Q.** Which morphology score does the source give for `CCOC(=O)c1ncn2c1CN(C)C(=O)c1cc(N=[N+]=[N-])ccc1-2` (10 µM) here?
**A.** 0.00535

**Q.** Which morphology score does the source give for `CC(C)(C)Cn1c(N)nc2ccc(-c3[nH]c(C(C)(C)C)nc3-c3ccc(F)cc3)nc21` (10 µM) here?
**A.** -0.205

**Q.** How did the morphology score turn out when `OCCOc1ccc(/C(=C(/CCCl)c2ccccc2)c2ccccc2)cc1` [ospemifene] (10 µM) was run?
**A.** 0.19

**Q.** With `OCCCNc1ccccc1` [3-anilinopropan-1-ol] (10 µM) as the compound, how does the morphology score read?
**A.** -0.164

**Q.** How did the morphology score turn out when `CSc1cc2c(cc1C(F)(F)F)N(C(=O)Nc1cccnc1)CC2` (10 µM) was run?
**A.** -0.166

**Q.** With `CC1(COc2ccc3c(c2)ncn3-c2ccc3cccc(N4CCC(N)CC4)c3n2)COC1` [crenolanib] (0.833333 µM) as the compound, how does the morphology score read?
**A.** -0.0592

**Q.** How did the morphology score turn out when `c1ccc(-c2n[nH]cc2-c2ccnc3ccccc23)nc1` (10 µM) was run?
**A.** -0.0555

**Q.** For `CC(C)(C)C(=O)OCC(=O)[C@H]1CC[C@H]2[C@@H]3CCC4=CC(=O)CC[C@]4(C)[C@H]3CC[C@]12C` [desoxycorticosterone-pivalate] (10 µM), which morphology score is on record?
**A.** 0.123

**Q.** `NCCC(=O)N[C@@H](Cc1c[nH]cn1)C(=O)O` [carnosine] (0.833333 µM) was tested. Which morphology score did it give?
**A.** 0.0964

**Q.** `N#Cc1c(-c2ccccc2)cc(-c2cc(Br)ccc2O)[nH]c1=O` (10 µM) was tested. Which morphology score did it give?
**A.** 0.048

**Q.** How did the morphology score turn out when `CCCC(CCC)C(=O)Nc1ccn([C@@H]2O[C@H](CO)[C@@H](O)C2(F)F)c(=O)n1` (0.833333 µM) was run?
**A.** 0.0484

**Q.** How did the morphology score turn out when `CCCCN(CCCC)CC(O)c1cc(Cl)cc2c1-c1ccc(Cl)cc1/C2=C/c1ccc(Cl)cc1` (stereo not given) [lumefantrine] (10 µM) was run?
**A.** 0.15

**Q.** Which morphology score does the source give for `CC(C)(C)NC(=O)N[C@H](C(=O)N1C[C@H]2[C@@H]([C@H]1C(=O)NC(CC1CCC1)C(=O)C(N)=O)C2(C)C)C(C)(C)C` (stereo not given in full) [boceprevir] (10 µM) here?
**A.** 0.133

**Q.** How did the morphology score turn out when `CC1(C)CCC(C)(C)c2c1cc(C(=O)Nc1cc(F)c(C(=O)O)c(F)c1)c(O)c2Cl` (10 µM) was run?
**A.** -0.137

**Q.** For `CO[C@H]1CC[C@H](N2C(=O)CNc3ncc(-c4ccc(C(C)(C)O)nc4)nc32)CC1` (0.833333 µM), which morphology score is on record?
**A.** 0.21
